FBW7 activator – activators of human E3 ligase FBW7; normalized activity (activation), % at 26.1 µM; AlphaScreen FBW7–phospho-cyclin E peptide binding, activator screen; 0.13% of 650,000 active; Q969H0; in the data active = normalized activity above about 1.9%;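 note: purified mutant Fbw7 with reduced substrate affinity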
MITF inh – inhibitors of human MITF; O75030; inhibition, % at 2.6 µM; 0.91% of 650,000 active; AlphaScreen MITF homodimerization, bead proximity signal; in the data active = inhibition above about 50%;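 note: 0% = vehicle wells with protein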
GPR151 activ – activators of human GPR151. AID 1508602. 1% of 650,000 active. PathHunter beta-arrestin GPR151 cells, luminescence. activation, % at 11.2 µM. Q8TDV0; in the data active = activation above about 4.9%;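 note: 0% = median of compound wells and 100% = cells with positive control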
Target sequence (Q8TDV0 whole entry, looked up): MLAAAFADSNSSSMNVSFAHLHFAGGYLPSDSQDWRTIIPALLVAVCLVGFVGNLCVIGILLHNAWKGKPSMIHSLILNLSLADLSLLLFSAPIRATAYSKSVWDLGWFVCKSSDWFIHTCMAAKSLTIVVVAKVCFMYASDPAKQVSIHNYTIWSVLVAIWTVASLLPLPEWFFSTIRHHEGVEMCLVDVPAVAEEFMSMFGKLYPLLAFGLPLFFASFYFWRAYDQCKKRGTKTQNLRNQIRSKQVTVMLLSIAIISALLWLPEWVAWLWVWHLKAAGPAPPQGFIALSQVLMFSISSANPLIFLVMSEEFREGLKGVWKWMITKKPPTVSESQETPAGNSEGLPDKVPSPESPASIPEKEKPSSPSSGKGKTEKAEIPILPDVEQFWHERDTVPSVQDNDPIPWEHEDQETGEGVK
TEAD-YAP block – TEAD-YAP interaction inhibition; HEK-TIYL cells, TEAD-Gal4/YAP UAS-luciferase luminescence; inhibition, % at 9.12 µM; 1.4% of 640,000 active; in the data active = inhibition above about 32%;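 note: 0% = median of test compound wells and 100% = reference inhibitor wells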
GPR151 conf act – human GPR151 activation, confirmation screen | GPR151 PathHunter beta-arrestin cells, luminescence, 90 min; % of EA-reagent control over plate median | AID 1508609 | shares compounds with GPR151 activ | 6,700 tested, under 10 active | activation, % at 11.2 µM;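 active = mean percent activation across replicates above the confirmation screen cutoff of 4.91%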
GPR119 counter – activates human GPR119 in a GPR151 counter-screen; shares compounds with GPR151 activ; GPR119 PathHunter beta-arrestin cells, luminescence, 90 min; 0 = compound-well median, 100 = enzyme-acceptor control; activation, % at 11.2 µM; 0.3% of 6,700 active; AID 1508611;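 active = mean percent activation in the counterscreen above 29.09%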;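 note: counterscreen on off-target GPR119 to flag nonselective hits from the GPR151 activator screen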
* marks the source's active call; other numbers are inactive results; . = no result shown; ! = not active in a repeat. Hits are enriched below; roughly 3.5% of the tested compounds scored in any of these assays.

SMILES	FBW7 activator	MITF inh	GPR151 activ	TEAD-YAP block	GPR151 conf act	GPR119 counter
CCCCC(=O)Nc1cccc(NC(=O)COc2ccc([N+](=O)[O-])cc2)c1	0	9	11*	1	-1	7
COC(=O)Cc1c(C)c2ccc(OCc3cc([N+](=O)[O-])ccc3OC)cc2oc1=O	0	1	0	-4	.	.
O=C(/C=C/c1c(F)cccc1Cl)NCc1ccncc1	0	-3	7.2*	-2	-1	-16
COP(=O)(OC)c1nc(-c2ccc(C)cc2)oc1NCc1ccccc1	0	13	2	1	.	.
Cc1nnc(CN(C)Cc2cn[nH]c2-c2ccc(C)c(C)c2)o1	0	10	6.7*	-18	0	6
O=Cc1ccc(OCC(=O)Nc2ccc(F)cc2)c(Br)c1	0	6	-1	-9	.	.
Clc1ccc(OCCn2cncn2)cc1	0	-18	6.4*	-5	-1	-7
O=C1CCSc2c1cccc2C(=O)NCc1ccc2c(c1)OCO2	0	3	5.6*	26	1	1
N#C/C(=C\c1ccc(-c2nc3ccccc3s2)o1)C(N)=O	0	9	-2	-40	.	.
Cc1cc([N+](=O)[O-])cc2c1nnn2O	0	6	3	6	.	.
CCn1c2ccccc2n2c(=O)n(CC(=O)Nc3ccc4c(c3)OCO4)nc12	1	9	5.7*	14	1	2
Cc1ccccc1NC(C)C(=O)N/N=C/c1ccccc1Cl (stereo unspecified)	0	-8	0	1	.	.
CCc1ccc(-c2cn(-c3ccc(F)cc3)c(=S)[nH]2)cc1	0	23	0	-27	.	.
OC(c1cccnc1)c1ccc2c(c1)CN(Cc1cccc(Cl)c1)CCO2 (stereo unspecified)	0	1	41*	-10	1	-3
COC(=O)CSC1=C(C#N)C(c2ccccc2[N+](=O)[O-])CC(=O)N1 (stereo unspecified)	0	-11	0	-9	.	.
O=C(/C=C/c1ccc([N+](=O)[O-])cc1)Nc1nc(-c2ccccc2)cs1	0	11	1	7	.	.
CC(=O)Nc1cccc(NC(=O)CSc2nnnn2-c2ccc3c(c2)OCO3)c1	1	6	5.6*	-1	0	11
CCC(C)(C)NC(=O)C1CCCN(S(=O)(=O)c2ccc3c(c2)C(C)(C)C(=O)N3C)C1 (stereo unspecified)	0	10	0	18	.	.
Cc1cc(C)c(CN2CCN(C3CCN(C(C)C)CC3)C(CCO)C2)cc1C (stereo unspecified)	0	-2	-1	1	.	.
CCCc1nc(C(C)(C)O)c(C(=O)OCc2oc(=O)oc2C)n1Cc1ccc(-c2ccccc2-c2nn[nH]n2)cc1	0	-9	11*!	-1	0	1
O=C(NCc1ccco1)/C(=C/c1ccc(Cl)cc1)NC(=O)c1ccco1	0	1	5.7*	-2	0	3
CCN1CCC(N(Cc2ccco2)C(=O)NC2CCCC2)CC1	0	-6	5.0*	-1	1	-4
CC(=O)N(/N=C1\Sc2ccccc2C1=O)c1cccc(C)c1	0	0	-1	-42	.	.
CS(=O)(=O)c1ccc(-c2cnc3[nH]c(=O)n(C4CCCCC4)c3n2)cc1	0	6	0	11	.	.
COc1ccc2c(c1)O/C(=C\c1ccc(OC)c(OC)c1)C2=O	0	6	5.5*	2	-1	1
CC(CC(=O)Nc1ccc(F)cc1Cl)S(=O)(=O)c1ccc2c(c1)OCC(=O)N2 (stereo unspecified)	0	11	7.7*	1	0	-9
CN(C)S(=O)(=O)c1cccc(C(=O)n2ncc(C#N)c2N)c1	0	-8	5.3*	5	0	0
COc1ccc(-c2nsc(SCC(=O)N3CCOCC3)n2)cc1	0	2	-1	-23	.	.
CC(=O)Oc1ccc(/C=C2\N=C(c3cccc(C)c3)OC2=O)cc1OC(C)=O	0	0	7.6*	2	2	1
CC(=O)N1CCN(Cc2ccccc2)CC1C(=O)NCc1ccccc1 (stereo unspecified)	0	5	5.5*	-2	1	-7
